Measurements reported in PubChem BioAssay AID1159580 (chemical genetic matrix, 2015).
Screen size: about 5,500 compounds; about 2,000 (36%) were called active. About 18% were inconclusive and are not listed. Rule as the data show it: active = normalized growth mostly below about 0.91 (no sharp cut-off); inconclusive = no clear call, values can overlap the other calls; inactive = mostly above about 0.92. This is one part of the list.

Test: chemical genetic growth profiling, strain panel (AID 1159580);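 also: tested at 20 µM; growth read once vehicle control cultures reached saturation at 30 °C; 1 = growth at the plate median or of vehicle wells; lower values mean less growth of the strain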
Details: growth OD

Measured: normalized growth

C=CCSCC1Nc2cc(Cl)c(S(N)(=O)=O)cc2S(=O)(=O)N1 (configuration not stated)
inactive: S. cerevisiae deletion strains, locus YJR075W, strain HOC1, active compounds read low 1.01 | S. cerevisiae deletion strains, locus YKL009W, strain mrt4, active compounds read low 1.02 | S. cerevisiae deletion strains, locus YKL068W, active compounds read low 1.02 | S. cerevisiae deletion strains, locus YKL085W, strain MDH1 (second series), active compounds read low 1 | S. cerevisiae deletion strains, locus YKL085W, strain MDH1, active compounds read low 1 | S. cerevisiae deletion strains, locus YKL160W, strain elf1, active compounds read low 0.994 | S. cerevisiae deletion strains, locus YKL190W, strain CNB1, active compounds read low 1.01 | S. cerevisiae deletion strains, locus YKR001C, strain vps1, active compounds read low 1.02 | S. cerevisiae deletion strains, locus YKR026C, strain gcn3, active compounds read low 1 | S. cerevisiae deletion strains, locus YKR091W, strain srl3, active compounds read low 1 | S. cerevisiae deletion strains, locus YLL001W, strain dnm1, active compounds read low 0.997 | S. cerevisiae deletion strains, locus YLL026W, active compounds read low 0.998 | S. cerevisiae deletion strains, locus YLL041C, strain sdh2, active compounds read low 1 | S. cerevisiae deletion strains, locus YLR027C, strain aat2, active compounds read low 0.996 | S. cerevisiae deletion strains, locus YLR039C, strain RIC1, active compounds read low 1.02 | S. cerevisiae deletion strains, locus YLR058C, strain SHM2, active compounds read low 1.01 | S. cerevisiae deletion strains, locus YLR102C, strain apc9, active compounds read low 1.04 | S. cerevisiae deletion strains, locus YLR113W, strain HOG1, active compounds read low 1.06 | S. cerevisiae deletion strains, locus YLR221C, strain rsa3, active compounds read low 0.988 | S. cerevisiae deletion strains, locus YLR258W, strain gsy2, active compounds read low 0.998 | S. cerevisiae deletion strains, locus YLR262C, strain YPT6 (second series), active compounds read low 0.989 | S. cerevisiae deletion strains, locus YLR262C, strain YPT6, active compounds read low 1.04 | S. cerevisiae deletion strains, locus YLR268W, strain sec22, active compounds read low 1.02 | S. cerevisiae deletion strains, locus YLR320W, strain mms22, active compounds read low 0.985 | S. cerevisiae deletion strains, locus YLR330W, strain CHS5, active compounds read low 1.01 | S. cerevisiae deletion strains, locus YLR342W, strain FKS1 (second series), active compounds read low 0.996 | S. cerevisiae deletion strains, locus YLR342W, strain FKS1, active compounds read low 1.01 | S. cerevisiae deletion strains, locus YLR357W, strain rsc2, active compounds read low 0.991 | S. cerevisiae deletion strains, locus YLR370C, strain arc18, active compounds read low 1 | S. cerevisiae deletion strains, locus YLR371W, strain rom2, active compounds read low 1.02 | S. cerevisiae deletion strains, locus YLR384C, strain iki3, active compounds read low 1 | S. cerevisiae deletion strains, locus YLR418C, strain cdc73, active compounds read low 1.04 | S. cerevisiae deletion strains, locus YML016C, strain PPZ1, active compounds read low 1.01 | S. cerevisiae deletion strains, locus YML032C, strain rad52, active compounds read low 1.03 | S. cerevisiae deletion strains, locus YML120C, strain ndi1, active compounds read low 1 | S. cerevisiae deletion strains, locus YML124C, strain tub3, active compounds read low 1.02 | S. cerevisiae deletion strains, locus YMR058W, strain fet3, active compounds read low 0.998 | S. cerevisiae deletion strains, locus YMR078C, strain ctf18, active compounds read low 1.03 | S. cerevisiae deletion strains, locus YMR125W, strain sto1, active compounds read low 0.998 | S. cerevisiae deletion strains, locus YMR129W, active compounds read low 1 | S. cerevisiae deletion strains, locus YMR205C, strain PFK2, active compounds read low 0.995 | S. cerevisiae deletion strains, locus YMR223W, strain ubp8, active compounds read low 1.02 | S. cerevisiae deletion strains, locus YMR231W, strain pep5, active compounds read low 1 | S. cerevisiae deletion strains, locus YMR263W, strain SAP30, active compounds read low 1.02 | S. cerevisiae deletion strains, locus YMR307W, strain GAS1, active compounds read low 1.1 | S. cerevisiae deletion strains, locus YNL067W, strain RPL9B, active compounds read low 1.01 | S. cerevisiae deletion strains, locus YNL071W, strain lat1, active compounds read low 0.999 | S. cerevisiae deletion strains, locus YNL128W, strain TEP1, active compounds read low 1.01 | S. cerevisiae deletion strains, locus YNL153C, strain GIM3, active compounds read low 1.01 | S. cerevisiae deletion strains, locus YNL183C, strain NPR1, active compounds read low 0.977 | S. cerevisiae deletion strains, locus YNL209W, strain ssb2, active compounds read low 0.999 | S. cerevisiae deletion strains, locus YNL233W, strain BNI4, active compounds read low 0.998 | S. cerevisiae deletion strains, locus YNL248C, strain rpa49, active compounds read low 0.989 | S. cerevisiae deletion strains, locus YNL250W, strain rad50, active compounds read low 1.03 | S. cerevisiae deletion strains, locus YNL271C, strain bni1, active compounds read low 1.03 | S. cerevisiae deletion strains, locus YNL298W, strain CLA4, active compounds read low 1.04 | S. cerevisiae deletion strains, locus YNL307C, strain MCK1, active compounds read low 1.01 | S. cerevisiae deletion strains, locus YNL322C, strain KRE1 (second series), active compounds read low 0.995 | S. cerevisiae deletion strains, locus YNL322C, strain KRE1, active compounds read low 1.01 | S. cerevisiae deletion strains, locus YNR049C, strain mso1, active compounds read low 0.998 | S. cerevisiae deletion strains, locus YNR052C, strain pop2, active compounds read low 1.03 | S. cerevisiae deletion strains, locus YOL006C, strain TOP1, active compounds read low 1.03 | S. cerevisiae deletion strains, locus YOL012C, strain htz1 1.06 | S. cerevisiae deletion strains, locus YOL147C, strain pex11, active compounds read low 1.02 | S. cerevisiae deletion strains, locus YOR001W, strain rrp6, active compounds read low 0.977 | S. cerevisiae deletion strains, locus YOR061W, strain CKA2, active compounds read low 1.01 | S. cerevisiae deletion strains, locus YOR069W, strain VPS5, active compounds read low 1.01 | S. cerevisiae deletion strains, locus YOR070C, strain gyp1, active compounds read low 1 | S. cerevisiae deletion strains, locus YOR080W, strain dia2, active compounds read low 1 | S. cerevisiae deletion strains, locus YOR083W, strain WHI5, active compounds read low 0.999 | S. cerevisiae deletion strains, locus YOR106W, strain vam3, active compounds read low 0.985 | S. cerevisiae deletion strains, locus YOR136W, strain idh2, active compounds read low 1.03 | S. cerevisiae deletion strains, locus YOR144C, strain elg1, active compounds read low 1.02 | S. cerevisiae deletion strains, locus YOR184W, strain ser1, active compounds read low 1.03 | S. cerevisiae deletion strains, locus YOR231W, strain MKK1, active compounds read low 1.03 | S. cerevisiae deletion strains, locus YOR265W, strain rbl2, active compounds read low 1.03 | S. cerevisiae deletion strains, locus YOR270C, strain vph1, active compounds read low 0.974 | S. cerevisiae deletion strains, locus YOR290C, strain snf2, active compounds read low 0.987 | S. cerevisiae deletion strains, locus YOR316C, strain cot1, active compounds read low 1.03 | S. cerevisiae deletion strains, locus YPL051W, strain arl3, active compounds read low 1 | S. cerevisiae deletion strains, locus YPL055C, strain LGE1, active compounds read low 1.02 | S. cerevisiae deletion strains, locus YPL078C, strain atp4, active compounds read low 0.989 | S. cerevisiae deletion strains, locus YPL106C, strain sse1, active compounds read low 1.04 | S. cerevisiae deletion strains, locus YPL240C, strain hsp82, active compounds read low 1.01 | S. cerevisiae deletion strains, locus YPL241C, strain CIN2, active compounds read low 1.01 | S. cerevisiae deletion strains, locus YPL256C, strain CLN2, active compounds read low 1.07 | S. cerevisiae deletion strains, locus YPR119W, strain clb2, active compounds read low 1.02 | S. cerevisiae deletion strains, locus YPR141C, strain kar3, active compounds read low 1.03 | S. cerevisiae deletion strains, locus YPR163C, strain tif3, active compounds read low 1.02 | S. cerevisiae deletion strains, locus YPR167C, strain met16, active compounds read low 1.03 | S. cerevisiae deletion strains, strain wtn01, active compounds read low 1.02 | S. cerevisiae strains, strain wild type, active compounds read low 1.01
